Source: PubChem BioAssay
In the library only some 10% were active in any assay of this set; here they are far more common.
SW480 rerep = induces DNA re-replication in SW480 colon adenocarcinoma cells; SW480 DNA re-replication, Hoechst DNA content imaging, 48 h; Potency, µM (doses to about 46.1 µM), without a hit: at the top dose re-replication activation, actives largely listed as activators; AID 624297; actives 1.8% (n = 340,000); further: % of control where 0% means no effect; nearly all actives have a fitted effect of over 55% in size
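Hoechst fluorescence of nuclei (405 nm excitation, 500-530 nm emission) measured by plate-scanning imager after 48 hr compound exposure at 37 C; re-replication scored as increased number of nuclei with elevated intensity.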
ELG1 repair inh = ELG1-dependent DNA repair inhibition | HEK293T ELG1-luciferase reporter, luminescence, 16 h; DNA damage induced by 5-fluorouridine | actives 2.3% (n = 330,000) | AID 504467 | Potency, µM (titrated, usually from 46.1 µM), for the others: top-dose activity change, negative = inhibition, most hits filed as inhibitors; further: on the % scale 0 is the no-effect control and ±100 the full control effect; nearly all actives have a fitted effect of over 55% in size
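HEK293T cells expressing luciferase-tagged ELG1 (2,000/well) received 5-Fluorouridine plus compound or DMSO for 16 hr at 37 °C. Luciferase was read by ONE-Glo luminescence after 30 min at room temperature.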
MCF10A rerep = DNA re-replication induction in MCF 10a cells | MCF 10A DNA re-replication, Hoechst nuclear intensity, 48 h | Potency, µM (titrated, usually from 46.1 µM), for inactives: at the top dose activity, positive = re-replication, usual class: activators | actives 2.9% (n = 350,000) | AID 624296; further: % of control where 0% means no effect; nearly all actives have a fitted effect of over 50% in size
RORg inh = blocks mouse ROR gamma transcriptional activity. P51450. Drosophila S2 Gal4-RORgamma UAS-luciferase reporter, 20 h. Potency, µM (titrated, usually from 53.6 µM), without a hit: at the highest dose activity change, negative = inhibition, usual class: inhibitors. actives 5.4% (n = 310,000). AID 2551; further: on the % scale 0 is the no-effect control and ±100 the full control effect; nearly all actives have a fitted effect of over 60% in size
Target sequence (P51450 whole entry, looked up, the tested form may be a part): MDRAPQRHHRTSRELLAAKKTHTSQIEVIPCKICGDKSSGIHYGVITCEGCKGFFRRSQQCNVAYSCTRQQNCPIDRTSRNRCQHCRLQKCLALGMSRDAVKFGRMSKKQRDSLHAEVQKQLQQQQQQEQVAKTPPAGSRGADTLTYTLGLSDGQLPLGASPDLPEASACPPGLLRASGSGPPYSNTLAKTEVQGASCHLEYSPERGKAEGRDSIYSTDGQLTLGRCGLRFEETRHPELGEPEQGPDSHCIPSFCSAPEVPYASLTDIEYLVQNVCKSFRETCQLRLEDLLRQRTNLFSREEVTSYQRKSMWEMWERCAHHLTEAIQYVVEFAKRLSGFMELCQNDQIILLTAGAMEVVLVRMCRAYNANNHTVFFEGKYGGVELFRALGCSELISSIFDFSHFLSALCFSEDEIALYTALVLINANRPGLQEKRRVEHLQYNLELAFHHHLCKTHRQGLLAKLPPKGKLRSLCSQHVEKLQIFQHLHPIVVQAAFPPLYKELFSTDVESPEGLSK
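Read-out: Photinus luciferase luminescence; inhibitors lower reporter signal. Insect Schneider cells with Gal4-ROR gamma fusion under metallothionein promoter, UAS reporter; 700 uM final copper sulfate induction, 20 hr, ambient temperature.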
VP16 counter = Gal4-VP16 reporter inhibition counter-screen. Potency, µM (top dose mostly 53.6 µM), inactives show at the highest dose activity, negative = inhibition, usual class: inhibitors. actives 3.5% (n = 310,000). Drosophila S2 Gal4-VP16 UAS-luciferase, luminescence, 20 h;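 further: Gal4-VP16 expression switched on by copper sulfate through the metallothionein promoter; on the % scale 0 is the no-effect control and ±100 the full control effect; nearly all actives have a fitted effect of over 50% in size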
Starred values were filed as active, the others as inactive; ? = inconclusive; . = no result shown; [ ] = another dose, or the depositor's remark. The call rests on the fitted dose curve; in most records, active means well fitted curve in the direction sought with a large enough effect; inconclusive means small, poorly fitted or top-dose-only effect, or another doubt; inactive means no such curve, though single readings can be large; an effect the other way counts as inactive or inconclusive. Potency means the concentration at half of the fitted maximal effect.

SMILES	SW480 rerep	ELG1 repair inh	MCF10A rerep	RORg inh	VP16 counter
NC(=S)C1COc2ccccc2O1 (centres undefined)	?	18%	?	13µM*	-29%
COCCNC(=O)c1c(N)n(-c2cccc(C)c2)c2nc3ccccc3nc12	13µM*	0%	18µM*	-6%	-4%
O=C(Cc1cccs1)Nc1ccccc1-c1nc2ccccc2[nH]1	12µM*	?	13µM*	1%	3%
O=C(N/N=C/c1cc([N+](=O)[O-])ccc1Cl)c1cnccn1	5.2µM*	12%	?	-11%	-5%
Cc1ccc(NC(=O)c2cc(-c3ccccc3)nn2-c2ccccc2)c(Br)c1	0%	10%	?	?	?
Cc1ccc(/C=N/NC(=O)c2cccc([N+](=O)[O-])c2)o1	-100%	2%	-2%	-22%[10 µM]	?
COc1ccc(C(C)=O)cc1CSc1ccc(S(=O)(=O)N2CCCCC2)cn1	-7%	-18%	11%	.	.
CCC(C)NC(=O)CCC(=O)Nc1ccc2nc(N3CCOCC3)cc(C)c2c1 (centres undefined)	-6%	?	-1%	7%	-6%
O=C(Nc1nc(-c2ccc(Cl)cc2)cs1)c1cccnc1	-24%	-4%	?	1%	10%
CC(C1CC2CCC1C2)n1c(-c2ccco2)n[nH]c1=S (centres undefined)	-4%	-13%	0%	1.3µM*	6.3µM*
CCOC(=O)C1=C(C)Nc2ncnn2C1c1c[nH]c2ccccc12 (centres undefined)	-1%	0%	-12%	10µM*	0%
CCOC(=O)NC(=O)c1cn(CCN(C)C)c(=O)[nH]c1=O	-7%	5%	8%	1%	0%
CCN1C(=O)c2cccc3c(NC(=O)c4cccc(N5C(=O)CCC5=O)c4)ccc1c23	-7%	4%	7%	-35%	-10%
S=c1[nH]nc(C2CCCCC2)n1/N=C/c1ccccc1Br	14%	4%	?	?	?
O=C(NCCc1ccc(Cl)cc1)c1cc(-c2ccccn2)nc2ccccc12	?	?	?	11µM*	?
O=C(Nc1nnc(-c2ccc(Cl)cc2)o1)NC1CCCCC1	4%	12%	3%	?	3.5µM*
O=C(CCCN1C(=O)/C(=C/c2ccccc2Cl)SC1=S)Nc1ccccn1	8%	?	?	1.8µM*	?
O=C(c1cc(-c2ccncc2)nc2ccccc12)N1CCN(c2ccccc2O)CC1	6%	?	18%	42%	12%
COc1ccccc1/C=C(\NC(=O)c1cccc(C)c1)C(=O)Nc1ccccn1	-1%	9%	-4%	7%	0%
C/C(Cn1nnc([N+](=O)[O-])n1)=N\NC(=O)c1ccccc1	17%	25%	0%	10µM*	?
CCOC(=O)C1(C(=O)OCC)NC(=O)CC1CC(C)C (centres undefined)	-8%	.	-2%	.	.
COC(=O)/C(=C(O)\C=C\c1ccccc1[N+](=O)[O-])c1nc2ccccc2[nH]1	2%	?	-19%	7.9µM*	?
COc1cc(SC)ccc1C(=O)Nc1ncc(C)s1	-113%	?	?	2.5µM*	?
CC(=O)COC(=O)C1=NN(c2ccccc2)C(=O)CC1	1%	-5%	-22%	6%	0%
Cn1cccc1CC(=O)NNC(=S)Nc1ccccc1Cl	-1%	14%	10%	-26%	-10%
O=C(NNC(=O)c1ccccc1O)c1ccc(Br)cc1	2.9µM*	?	-8%	11µM*	20µM*
COc1cc(SC)ccc1C(=O)Nc1ccccn1	0%	?	8%	8.9µM*	10µM*
CCc1nnc(NC(=O)c2cc(-c3ccccc3)nn2-c2ccccc2)s1	-8%	0%	16%	10µM*	?
CN(C)NC(=S)NC1CC2CCC1C2 (centres undefined)	0%	1%	-3%	5.6µM*	13µM*
CCS(=O)(=O)N1CCN(CC(=O)NC2CCCCC2)CC1	-4%	9%	-3%	15%	-10%
